{"source": "PubChem BioAssay (EPA / NIEHS)", "note": "Values joined by “and” are separate entries in the source; they are usually repeats but may differ in a detail not shown here. Equal entries are not always repeated. Records with an inconclusive call do not appear. The source holds several records for some structures; these can differ, active in one and inactive in another. Active and inactive are the calls of the source. How the source made its calls: active means hit-call score of the fitted dose curve at least 0.9, where 1 is the maximum; inconclusive means response in the unintended direction; inactive means score below 0.9."}
{"experiment": "Tanguay_ZF_120hpf_TRUN_legacy: (Legacy) Oregon State University Tanguay Lab 120 Hour Post-fertilization zebrafish Assay for Truncated Body (AID 2283655)", "protocol": "Tanguay_ZF_120hpf_legacy is a whole embryo, multiplexed endpoint assay using zebrafish larvae exposed for 120 hours post fertilization on a 96-well plate.Tanguay_ZF_120hpf_TRUN_legacy is one of one assay component(s) measured or calculated from the Tanguay_ZF_120hpf_legacy assay. It is designed to make measurements of zebrafish development as detected with brightfield microscopy of developing zebrafish embryos.Data from the assay component Tanguay_ZF_120hpf_TRUN_legacy was analyzed into 1 assay endpoints. This assay endpoint, Tanguay_ZF_120hpf_TRUN_legacy, was analyzed in the positive analysis fitting direction relative to DMSO as the negative control and baseline of activity. Using a type of morphology reporter, gain-of-signal activity can be used to understand changes in developmentals as they relate to the whole embryo. To generalize the intended target to other relatable targets, this assay endpoint is annotated to the zebrafish development intended target family, where the subfamily is embryonic morphogenesis.\nZebrafish husbandry: Tropical 5D wild-type adult zebrafish were housed in at an approximate density of 1000 per 100 gallon tank at the Sinnhuber Aquatic Research Laboratory, Oregon State University, Corvallis, OR. Each tank was kept at standard laboratory conditions of 28C on a 14-h light/10-h dark photoperiod in fish water consisting of reverse osmosis water supplemented with a commercially available salt (Instant Ocean). Spawning funnels were placed into the tanks the night prior, and embryos were collected and staged. To increase bioavailability, the chorion was enzymatically removed using pronase (63.6mg/ml, >/= 3.5U/mg, Sigma-Aldrich: P5147) at 4 hours post fertilization (hpf) using a custom automated dechorionator.Chemical exposures: Six hpf dechorionated embryos were placed 1 embryo per well in a 96-well plate prefilled with 90 ul of EM using automated embryo placement systems (AEPS). Ten microliters of each row of dilution plate 2 was added to 2 exposure plates. The final DMSO concentration used was 0.64% (vol/vol). Thirty-two embryos were also exposed to 5uM trimethyltin chloride (positive control). Plates were sealed to prevent evaporation and foil covered to reduce light exposure and kept in a 28C incubator. Embryos were statically exposed until 120 hpf. At 24 hpf, embryos were assessed for photomotor response using a custom photomotor response analysis tool (PRAT) and for developmental toxicity endpoints (MO24: mortality at 24 hpf, DP: developmental progression, SM: spontaneous movement, and NC: notochord distortion). At 120 hpf, locomotor activity was measured using Viewpoint Zebralab and assessed for 18 endpoints. Zebrafish acquisition and analysis program (ZAAP), a custom program designed to inventory, acquire, and manage zebrafish data, was used to collect developmental endpoints as either present or absent (i.e., binary responses were recorded). If mortality occurred for an embryo (at either 24 or 120 hpf), the non-mortality endpoints were not measured."}
{"smiles": "CCCCC(CC)COC(=O)c1ccccc1C(=O)O", "note": "(stereo not given)", "outcome": "inactive"}
{"smiles": "CCC(C)OC(=O)N1CCCCC1CCO", "note": "(stereo not given)", "outcome": "inactive"}
{"smiles": "COc1c(Cl)ccc(Cl)c1C(=O)O", "outcome": "inactive"}
{"smiles": "O=C(c1ccccc1)C1CCCCC1", "outcome": "inactive"}
{"smiles": "CCN(Cc1c(F)cccc1Cl)c1c([N+](=O)[O-])cc(C(F)(F)F)cc1[N+](=O)[O-]", "outcome": "inactive"}
{"smiles": "COCCO", "outcome": "inactive"}
{"smiles": "N[C@@H](Cc1cc(I)c(Oc2ccc(O)c(I)c2)c(I)c1)C(=O)O", "outcome": "inactive"}
{"smiles": "CC1(C)C(C=C(Cl)Cl)C1C(=O)OCc1cccc(Oc2ccccc2)c1", "note": "(stereo not given)", "outcome": "inactive"}
{"smiles": "Cc1nn(C)c(Oc2ccccc2)c1C=NOCc1ccc(C(=O)OC(C)(C)C)cc1", "outcome": "inactive"}
{"smiles": "CCCCC(CC)CN1C(=O)C2C3C=CC(C3)C2C1=O", "note": "(stereo not given)", "outcome": "inactive"}
{"smiles": "CCCCOC(=O)[C@@H](C)Oc1ccc(Oc2ccc(C(F)(F)F)cn2)cc1", "outcome": "inactive"}
{"smiles": "O=C(O)c1ccccc1", "outcome": "inactive"}
{"smiles": "C[C@]12C[C@H](O)[C@H]3[C@@H](CCC4=CC(=O)CC[C@@]43C)[C@@H]1CC[C@@H]2C(=O)CO", "outcome": "inactive"}
{"smiles": "C=CCOC(Cn1ccnc1)c1ccc(Cl)cc1Cl", "note": "(stereo not given)", "outcome": "inactive"}
{"smiles": "CC(C)(c1ccc(O)cc1)c1ccc(O)cc1", "AC50": "25.9 µM (active) and 43.8 µM (active)", "outcome": "inactive"}
{"smiles": "OB(O)O", "outcome": "inactive"}
{"smiles": "CCOC(=O)c1ccc(O)cc1", "outcome": "inactive"}
{"smiles": "S=C([S-])NCCNC(=S)[S-].[Mn+2]", "outcome": "inactive"}
{"smiles": "c1ccc2[nH]c(-c3cscn3)nc2c1", "outcome": "inactive"}
{"smiles": "C[C@]12CC[C@@H]3c4ccc(O)cc4C[C@@H](CCCCCCCCCS(=O)CCCC(F)(F)C(F)(F)F)[C@H]3[C@@H]1CC[C@@H]2O", "note": "(stereo not given in full)", "outcome": "inactive"}
{"smiles": "CC(=O)[C@H]1CC[C@H]2[C@@H]3CCC4=CC(=O)CC[C@]4(C)[C@H]3CC[C@]12C", "outcome": "inactive"}
{"smiles": "CCCN(CCC)C(=O)SCC", "outcome": "inactive"}
{"smiles": "COC(=O)CSc1cc(N=c2sc(=O)n3n2CCCC3)c(F)cc1Cl", "outcome": "inactive"}
{"smiles": "CCN(CC)C(=O)c1cccc(C)c1", "outcome": "inactive"}
{"smiles": "CCOC(=O)COc1cc(-n2ncc(C(F)(F)F)c(C)c2=O)c(F)cc1Cl", "outcome": "inactive"}
{"smiles": "CCSC(=O)N(CC(C)C)CC(C)C", "outcome": "inactive"}
{"smiles": "O=C(O)C1(C(=O)Nc2ccc(Cl)cc2Cl)CC1", "outcome": "inactive"}
{"smiles": "O=C(Nc1ccc([N+](=O)[O-])cc1Cl)c1cc(Cl)ccc1O", "outcome": "inactive"}
{"smiles": "CCOC(=O)C(C)Oc1ccc(Oc2cnc3cc(Cl)ccc3n2)cc1", "note": "(stereo not given)", "outcome": "inactive"}
{"smiles": "COC(=O)c1ccccc1C(=O)O", "outcome": "inactive"}
{"smiles": "N#CSCSc1nc2ccccc2s1", "outcome": "inactive"}
{"smiles": "COC(=O)c1ccc(I)cc1S(=O)(=O)NC(=O)Nc1nc(C)nc(OC)n1", "outcome": "inactive"}
{"smiles": "O=C(c1ccc(O)cc1O)c1ccc(O)cc1O", "outcome": "inactive"}
{"smiles": "CCNc1nc(N)nc(Cl)n1", "outcome": "inactive"}
{"smiles": "CCCCCOC(=O)COc1cc(N2C(=O)C3=C(CCCC3)C2=O)c(F)cc1Cl", "outcome": "inactive"}
{"smiles": "CC(C)(C)[C@@H](O)[C@@H](Cc1ccc(Cl)cc1)n1cncn1", "outcome": "inactive"}
{"smiles": "CSC(=O)c1cccc2nnsc12", "outcome": "inactive"}
{"smiles": "CC(C)CCCCCCc1ccc(O)cc1", "outcome": "inactive"}
{"smiles": "CCCCOCCOCCOCc1cc2c(cc1CCC)OCO2", "AC50": "48 µM (active)"}
